Data from PubChem BioAssay (Tox21).
Results filed as inconclusive are left out. Activity calls are given as the source filed them. Unless noted, calls come from the whole dose curve; as a rule, active = well fitted curve in the direction sought with a large enough effect in the repeat runs; inconclusive = weak or mixed curves; inactive = no such curve, though single readings can be large; an effect the other way counts as inactive or inconclusive.

Experiments:
[1] = qHTS assay to identify small molecule agonists of the peroxisome proliferator-activated receptor delta (PPARd) signaling pathway - cell viability counter screen (AID 743211); note: nearly all actives have a fitted effect of over 55% in size
Method in brief: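 Viability was measured as CellTiter-Glo luminescence (30 min, room temperature) in the same wells as the beta-lactamase readout. GeneBLAzer PPARd UAS-bla HEK293H cells received compound after 5 h plating and were incubated 17 h at 37 C.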

[2] = qHTS assay to identify small molecule antagonists of the peroxisome proliferator-activated receptor delta (PPARd) signaling pathway - cell viability counter screen (AID 743213); note: nearly all actives have a fitted effect of over 50% in size
Method in brief: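 Cytotoxicity counter screen: CellTiter-Glo luminescence read 30 min after addition, in the same wells as the reporter assay. There, PPARd UAS-bla HEK293H cells (3000/well) were treated 17 h at 37 C with compound and 300 nM L165041.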

[3] = qHTS assay to identify small molecule agonists of the farnesoid-X-receptor (FXR) signaling pathway - cell viability counter screen (AID 743218); note: nearly all actives have a fitted effect of over 45% in size
Method in brief: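 Cytotoxicity counter-screen run in parallel, same wells: FXR-UAS-bla HEK 293T cells dosed 16 h at 37 C, viability read by CellTiter-Glo luminescence after 30 min at room temperature.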

[4] = molecular target: Bile acid receptor (Homo sapiens) (UniProt Q96RI1); assay: qHTS assay to identify small molecule agonists of the farnesoid-X-receptor (FXR) signaling pathway (AID 743220; active = well fitted activation curve with a large enough effect in the signal ratio in the repeat runs, not every such curve was filed as active; the % refers to the signal ratio)
Sequence of Bile acid receptor (Homo sapiens) (Q96RI1 whole entry, looked up): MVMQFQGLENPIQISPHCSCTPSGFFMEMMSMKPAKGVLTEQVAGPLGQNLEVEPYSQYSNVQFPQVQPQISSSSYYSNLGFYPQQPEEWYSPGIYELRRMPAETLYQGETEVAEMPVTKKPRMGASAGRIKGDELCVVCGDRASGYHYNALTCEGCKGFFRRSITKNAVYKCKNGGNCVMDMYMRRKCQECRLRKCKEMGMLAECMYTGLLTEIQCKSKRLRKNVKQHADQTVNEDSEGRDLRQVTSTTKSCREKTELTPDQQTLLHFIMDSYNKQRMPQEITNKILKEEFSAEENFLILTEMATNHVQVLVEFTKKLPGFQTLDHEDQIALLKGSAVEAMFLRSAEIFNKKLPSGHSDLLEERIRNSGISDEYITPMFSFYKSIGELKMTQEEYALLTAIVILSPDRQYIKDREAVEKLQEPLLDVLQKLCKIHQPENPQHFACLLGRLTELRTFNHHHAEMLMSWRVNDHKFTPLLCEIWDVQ
Method in brief: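 Beta-lactamase reporter under UAS control in GeneBLAzer FXR HEK 293T cells (5000/well) measured with LiveBLAzer FRET substrate after 2 h at room temperature. Compound exposure lasted 16 h at 37C.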

[5] = molecular target: Vitamin D3 receptor (Homo sapiens) (UniProt P11473); assay: qHTS assay to identify small molecule agonists of the vitamin D receptor (VDR) signaling pathway (AID 743222; calls by dose curve)
Sequence of Vitamin D3 receptor (Homo sapiens) (P11473 whole entry, looked up): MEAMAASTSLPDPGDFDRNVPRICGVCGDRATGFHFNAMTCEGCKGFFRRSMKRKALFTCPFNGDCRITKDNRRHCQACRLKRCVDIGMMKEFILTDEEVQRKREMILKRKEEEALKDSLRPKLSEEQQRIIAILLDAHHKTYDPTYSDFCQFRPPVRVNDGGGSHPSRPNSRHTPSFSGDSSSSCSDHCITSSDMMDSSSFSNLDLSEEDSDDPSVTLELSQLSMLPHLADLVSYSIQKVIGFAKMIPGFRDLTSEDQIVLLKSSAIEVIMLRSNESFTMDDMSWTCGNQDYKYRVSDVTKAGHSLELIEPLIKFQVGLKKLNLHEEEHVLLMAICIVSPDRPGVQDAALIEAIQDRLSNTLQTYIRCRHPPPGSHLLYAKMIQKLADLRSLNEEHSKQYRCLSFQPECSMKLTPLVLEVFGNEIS
Method in brief: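 Quantitative HTS agonist-mode screen: compounds in DMSO were pin-transferred onto VDR-bla cells and incubated 16 h at 37C, 5% CO2. Reporter activity was detected with LiveBLAzer B/G FRET substrate after 2 h at room temperature.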

[6] = molecular target: Vitamin D3 receptor (Homo sapiens) (UniProt P11473); assay: qHTS assay to identify small molecule antagonists of the vitamin D receptor (VDR) signaling pathway (AID 743223; active = well fitted inhibition curve with a large enough effect in the signal ratio in the repeat runs, not every such curve was filed as active; the % refers to the signal ratio)
Method in brief: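 Antagonist mode: compound added to VDR-bla cells alongside agonist 1alpha,25-dihydroxyvitamin D3 (3 nM final), incubation 16 h at 37C. Read-out is LiveBLAzer FRET fluorescence, 2 h at room temperature.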

[7] = qHTS assay to identify small molecule agonists of the vitamin D receptor (VDR) signaling pathway - cell viability counter screen (AID 743224); note: series mostly up to about 63 µM; nearly all actives have a fitted effect of over 50% in size
Method in brief: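 Viability is measured in the same wells as the VDR-bla reporter assay: after 16 h compound treatment and 2 h substrate loading, CellTiter-Glo is added and luminescence read 30 min later.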

[8] = qHTS assay to identify small molecule agonists of the NFkB signaling pathway - cell viability counter screen (AID 1159515; calls by dose curve; note: series mostly up to about 61 µM; nearly all actives have a fitted effect of over 55% in size)
Method in brief: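 Multiplexed viability readout: after the 5 hr compound exposure and 1.5 hr FRET substrate step, CellTiter-Glo reagent went into the same NFkB-bla ME-180 wells; ATP luminescence was measured after 30 min at room temperature.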

[9] = qHTS assay to identify small molecule agonists of the endoplasmic reticulum stress response signaling pathway (AID 1159516; active = well fitted activation curve with a large enough effect in the signal ratio in the repeat runs, not every such curve was filed as active; the % refers to the signal ratio)
Method in brief: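 Tox21 10K library screened in quantitative HTS format on ESRE-bla HeLa cells, a beta-lactamase reporter under ER stress response element control; 5 hr treatment, FRET read.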

[10] = qHTS assay to identify small molecule agonists of the endoplasmic reticulum stress response signaling pathway - cell viability counter screen (AID 1159517; calls by dose curve; note: series mostly up to about 61 µM; nearly all actives have a fitted effect of over 50% in size)
Method in brief: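 HeLa cells carrying an ESRE-driven beta-lactamase reporter receive compound for 5 hr at 37 C. Cell viability is then gauged with CellTiter-Glo by luminescence, 30 min at room temperature.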

[11] = qHTS assay to identify small molecule antagonists of the retinoid-related orphan receptor gamma (ROR-gamma) signaling pathway - cell viability counter screen (AID 1159520); note: nearly all actives have a fitted effect of over 50% in size
Method in brief: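 Cytotoxicity was read from cellular ATP (CellTiter-Glo luminescence) after 16 hr at 37 C with 1 uM doxycycline induction. The inducer was added 2 hr after compound transfer to Tet-on ROR gamma CHO cells.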

[12] = molecular target: Nuclear receptor ROR-gamma (Homo sapiens) (UniProt P51449); assay: qHTS assay to identify small molecule antagonists of the retinoid-related orphan receptor gamma (ROR-gamma) signaling pathway (AID 1159521)
Method in brief: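 Antagonist read-out: drop in luminescence (ONE-Glo) from an RORE-LUC reporter in CHO cells with doxycycline-inducible ROR-gamma; 2 hr compound pretreatment, 1 uM doxycycline, 16 hr incubation at 37 C.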

[13] = qHTS assay to identify small molecule agonists of the AP-1 signaling pathway - cell viability counter screen (AID 1159525; calls by dose curve; note: nearly all actives have a fitted effect of over 55% in size)
Method in brief: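 Luminescent ATP readout (Cell Titer Glo, 30 min RT), normalised to DMSO and tetra n-octyl ammonium bromide controls. Cells were ME-180 AP-1-bla in 0.5% dialyzed FBS Opti-MEM, with a 5 h, 37 °C compound exposure.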

[14] = qHTS assay to identify small molecule agonists of the AP-1 signaling pathway (AID 1159526; calls by dose curve)
[15] = molecular target: Peroxisome proliferator-activated receptor delta (Homo sapiens) (UniProt Q03181); assay: qHTS assay to identify small molecule antagonists of the peroxisome proliferator-activated receptor delta (PPARd) signaling pathway (AID 743215; active = well fitted inhibition curve with a large enough effect in the signal ratio in the repeat runs, not every such curve was filed as active; the % refers to the signal ratio;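 note: cells stimulated with agonist L165041 at 300 nM final during compound exposure; series mostly up to about 62 µM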)
Sequence of Peroxisome proliferator-activated receptor delta (Homo sapiens) (Q03181 whole entry, looked up): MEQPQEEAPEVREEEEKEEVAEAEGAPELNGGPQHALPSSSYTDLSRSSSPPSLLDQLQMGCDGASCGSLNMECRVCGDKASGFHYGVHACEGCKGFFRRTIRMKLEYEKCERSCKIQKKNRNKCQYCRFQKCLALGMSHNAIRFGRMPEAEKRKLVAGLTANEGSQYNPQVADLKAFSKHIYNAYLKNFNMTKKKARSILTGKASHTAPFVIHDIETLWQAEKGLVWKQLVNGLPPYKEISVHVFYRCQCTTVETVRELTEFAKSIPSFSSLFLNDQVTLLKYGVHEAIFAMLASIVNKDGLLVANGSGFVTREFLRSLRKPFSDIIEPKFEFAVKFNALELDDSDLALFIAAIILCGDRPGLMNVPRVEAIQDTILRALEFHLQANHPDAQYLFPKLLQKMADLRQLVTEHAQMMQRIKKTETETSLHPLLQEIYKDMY
Method in brief: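 Inhibition of L165041-driven (300 nM final) PPARd signaling is scored in HEK293H UAS-bla cells. Exposure lasts 17 h at 37 C; beta-lactamase activity is then read by FRET substrate fluorescence after 2 h at room temperature.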

[16] = qHTS assay to identify small molecule antagonists of the farnesoid-X-receptor (FXR) signaling pathway - cell viability counter screen (AID 743221; active = well fitted cell-killing curve with a large enough effect in the repeat runs, not every such curve was filed as active; note: nearly all actives have a fitted effect of over 50% in size)
Method in brief: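 Cytotoxicity counter screen run in the FXR-bla reporter wells: HEK 293T cells exposed to compound with 50 uM (final) chenodeoxycholic acid for 16 h, 37 C, then viability measured by CellTiter-Glo luminescence after 30 min, room temperature.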

[17] = qHTS assay to identify small molecule antagonists of the vitamin D receptor (VDR) signaling pathway - cell viability counter screen (AID 743225); note: nearly all actives have a fitted effect of over 50% in size
Method in brief: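 Cytotoxicity counter screen read by CellTiter-Glo luminescence (30 min, room temperature) in the same wells as the VDR-bla antagonist readout. HEK 293T VDR-UAS-bla cells had 16 h at 37C with compound and 3 nM (final) 1-alpha,25-dihydroxyvitamin D3, then 2 h with FRET substrate.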

[18] = molecular target: Peroxisome proliferator-activated receptor delta (Homo sapiens) (UniProt Q03181); assay: qHTS assay to identify small molecule agonists of the peroxisome proliferator-activated receptor delta (PPARd) signaling pathway (AID 743212; calls by dose curve)
Method in brief: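 HEK293H PPARd-bla cells; 5 h preincubation 37 C/5% CO2; compound (DMSO) 37 C; LiveBLAzer B/G FRET substrate 2 h RT; fluorescence intensity.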

[19] = molecular target: Bile acid receptor (Homo sapiens) (UniProt Q96RI1); assay: qHTS assay to identify small molecule antagonists of the farnesoid-X-receptor (FXR) signaling pathway (AID 743217; active = well fitted inhibition curve with a large enough effect in the signal ratio in the repeat runs, not every such curve was filed as active; the % refers to the signal ratio)
Method in brief: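 Antagonist mode against 50 uM (final) chenodeoxycholic acid stimulation in FXR-bla HEK 293T cells, 16 h at 37 °C. Inhibition detected as reduced beta-lactamase activity via LiveBLAzer B/G FRET fluorescence after 2 h at room temperature.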

Measured: Potency

CC(C)(C)c1cc(CO)cc(C(C)(C)C)c1O
inactive: [1] | [2] | [3] | [4] | [5] | [6] | [7] | [8] | [9] | [10] | [11] | [12] | [13] | [14]

CCCCCC(CO)CCC (stereo unspecified)
inactive: [1] | [15] | [3] | [16] | [5] | [6] | [7] | [17] | [8] | [9] | [10] | [11] | [12] | [13] | [14]

CCCCCCCCCC=O
inactive: [1] | [2] | [3] | [16] | [5] | [6] | [7] | [8] | [9] | [10] | [11] | [12] | [13] | [14]

CC(C)(Oc1ccc(Cl)cc1)C(=O)OCCCOC(=O)C(C)(C)Oc1ccc(Cl)cc1
inactive: [1] | [2] | [15] | [3] | [16] | [5] | [6] | [7] | [17] | [8] | [9] | [10] | [11] | [12] | [13] | [14]

CCOC(=O)C1=C(C)NC(C)=C(C(=O)OC)C1c1cccc([N+](=O)[O-])c1 (stereo unspecified)
inactive: [1] | [18] | [15] | [3] | [16] | [5] | [6] | [7] | [17] | [8] | [9] | [10] | [11] | [12] | [13] | [14]

CC(C)NCC(O)COc1ccc(CC(N)=O)cc1 (stereo unspecified)
inactive: [1] | [2] | [16] | [5] | [6] | [7] | [8] | [9] | [10] | [11] | [12] | [13] | [14]

O=C1CCCCCO1
inactive: [1] | [2] | [3] | [16] | [5] | [6] | [7] | [17] | [8] | [9] | [10] | [11] | [12] | [13] | [14]

Cn1c(=O)c2c(ncn2CC(O)CO)n(C)c1=O (stereo unspecified)
inactive: [1] | [18] | [15] | [19] | [16] | [5] | [7] | [17] | [8] | [9] | [10] | [11] | [12] | [13] | [14]

O=C(c1ccccc1)c1ccc2n1CCC2C(=O)O (stereo unspecified)
inactive: [1] | [2] | [3] | [16] | [7] | [17] | [8] | [9] | [10] | [11] | [12] | [13] | [14]

O=C(c1ccc(O)cc1)c1ccc(O)cc1
inactive: [1] | [18] | [3] | [16] | [5] | [7] | [17] | [8] | [9] | [10] | [11] | [12] | [13] | [14]

CC(=O)O[C@@H]1C(=O)O[C@@H]2[C@H]1OC(=O)[C@@H]2OC(C)=O
inactive: [1] | [18] | [3] | [16] | [7] | [17] | [8] | [9] | [10] | [11] | [12] | [13] | [14]

O=S(=O)(O)c1ccc(O)c2ncccc12
inactive: [1] | [2] | [19] | [4] | [16] | [5] | [7] | [17] | [8] | [9] | [10] | [11] | [12] | [13] | [14]

CCOc1cc(OCC)c(C(=O)CCC(=O)O)cc1OCC
inactive: [1] | [2] | [15] | [3] | [16] | [7] | [17] | [8] | [9] | [10] | [11] | [12] | [13] | [14]

O=C(O)c1cn(C2CC2)c2cc(Cl)c(F)cc2c1=O
inactive: [1] | [2] | [15] | [16] | [5] | [6] | [7] | [8] | [9] | [10] | [11] | [12] | [13] | [14]

O=C1[C@H](CC[C@H](O)c2ccc(F)cc2)[C@@H](c2ccc(O)cc2)N1c1ccc(F)cc1
inactive: [1] | [2] | [15] | [3] | [16] | [5] | [6] | [7] | [17] | [8] | [9] | [10] | [11] | [12] | [13] | [14]

CC(=O)/C=C/C1C(C)=CCCC1(C)C (stereo unspecified)
inactive: [1] | [2] | [19] | [3] | [4] | [16] | [5] | [6] | [7] | [17] | [8] | [9] | [10] | [11] | [12] | [13] | [14]

O=C1c2cccc(O)c2C(=O)c2c(O)cc(CO)cc21
inactive: [1] | [2] | [3] | [4] | [16] | [5] | [6] | [7] | [8] | [9] | [10] | [11] | [12] | [13] | [14]

COC(Cc1ccccc1)OC
inactive: [1] | [3] | [16] | [5] | [6] | [7] | [8] | [9] | [10] | [11] | [12] | [13] | [14]

COCCOCCOCCOCCOC
inactive: [1] | [18] | [2] | [3] | [6] | [7] | [17] | [8] | [9] | [10] | [11] | [12] | [13] | [14]
